Reference: ChEMBL document CHEMBL1961873, “Compounds: GSK PKIS; Assays: Nanosyn kinase panel” (2012)

Columns and labels:
[1] = molecular target: Sphingosine kinase 1 (Homo sapiens) (UniProt Q9NYA1); conditions: at 1 µM;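 further: mean SPHK1 inhibition value reported from the GSK PKIS kinase panel screen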
[2] = molecular target: T1, Sphingosine kinase 2 (Homo sapiens) (UniProt Q9NRA0); conditions: at 0.1 µM
T1 sequence (whole entry): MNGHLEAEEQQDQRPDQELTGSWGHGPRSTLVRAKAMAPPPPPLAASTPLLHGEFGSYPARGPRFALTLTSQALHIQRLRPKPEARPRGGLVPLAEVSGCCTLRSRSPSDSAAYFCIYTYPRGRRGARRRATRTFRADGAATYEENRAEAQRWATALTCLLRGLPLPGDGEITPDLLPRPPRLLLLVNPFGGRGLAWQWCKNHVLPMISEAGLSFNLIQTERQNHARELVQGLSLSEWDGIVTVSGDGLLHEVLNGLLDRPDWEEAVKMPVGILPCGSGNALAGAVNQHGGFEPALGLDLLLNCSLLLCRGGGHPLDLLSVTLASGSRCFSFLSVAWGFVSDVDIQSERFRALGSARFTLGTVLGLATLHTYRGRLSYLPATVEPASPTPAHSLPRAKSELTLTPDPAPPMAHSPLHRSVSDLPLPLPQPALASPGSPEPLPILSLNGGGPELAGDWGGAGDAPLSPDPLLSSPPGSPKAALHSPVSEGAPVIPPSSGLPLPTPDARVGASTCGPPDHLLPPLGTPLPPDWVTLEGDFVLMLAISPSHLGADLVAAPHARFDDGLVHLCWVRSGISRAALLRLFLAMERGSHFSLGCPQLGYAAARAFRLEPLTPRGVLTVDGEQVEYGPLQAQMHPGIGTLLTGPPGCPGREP

[3] = molecular target: T1, Sphingosine kinase 2 (Homo sapiens); conditions: at 1 µM
[4] = molecular target: Casein kinase II subunit alpha (Homo sapiens) (UniProt P68400); conditions: at 0.1 µM
[5] = molecular target: Casein kinase II subunit alpha (Homo sapiens) (UniProt P68400); conditions: at 1 µM
[6] = molecular target: T2, Inhibitor of nuclear factor kappa-B kinase subunit alpha (Homo sapiens) (UniProt O15111); conditions: at 0.1 µM
T2 sequence (whole entry): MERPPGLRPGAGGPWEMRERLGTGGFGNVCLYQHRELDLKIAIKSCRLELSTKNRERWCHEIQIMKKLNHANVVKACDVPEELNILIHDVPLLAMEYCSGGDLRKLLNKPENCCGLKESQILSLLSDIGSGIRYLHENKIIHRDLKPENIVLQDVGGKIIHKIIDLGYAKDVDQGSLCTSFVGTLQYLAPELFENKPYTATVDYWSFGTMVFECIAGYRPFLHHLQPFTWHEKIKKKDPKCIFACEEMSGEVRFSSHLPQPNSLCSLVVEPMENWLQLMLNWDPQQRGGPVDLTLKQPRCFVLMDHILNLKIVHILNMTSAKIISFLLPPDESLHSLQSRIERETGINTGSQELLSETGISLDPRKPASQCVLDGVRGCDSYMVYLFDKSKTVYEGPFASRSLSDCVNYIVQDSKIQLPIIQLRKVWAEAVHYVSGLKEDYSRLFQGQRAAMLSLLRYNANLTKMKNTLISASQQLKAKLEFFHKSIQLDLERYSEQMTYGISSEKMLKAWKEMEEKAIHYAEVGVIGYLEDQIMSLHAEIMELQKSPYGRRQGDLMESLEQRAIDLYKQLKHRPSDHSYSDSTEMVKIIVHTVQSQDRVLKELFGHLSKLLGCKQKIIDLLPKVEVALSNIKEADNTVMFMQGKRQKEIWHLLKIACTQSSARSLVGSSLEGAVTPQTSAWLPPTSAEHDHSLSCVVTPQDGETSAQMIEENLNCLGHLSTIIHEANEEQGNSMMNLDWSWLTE

[7] = molecular target: T2, Inhibitor of nuclear factor kappa-B kinase subunit alpha (Homo sapiens); conditions: at 1 µM
[8] = molecular target: T3, Inhibitor of nuclear factor kappa-B kinase subunit beta (Homo sapiens) (UniProt O14920); conditions: at 0.1 µM
T3 sequence (whole entry): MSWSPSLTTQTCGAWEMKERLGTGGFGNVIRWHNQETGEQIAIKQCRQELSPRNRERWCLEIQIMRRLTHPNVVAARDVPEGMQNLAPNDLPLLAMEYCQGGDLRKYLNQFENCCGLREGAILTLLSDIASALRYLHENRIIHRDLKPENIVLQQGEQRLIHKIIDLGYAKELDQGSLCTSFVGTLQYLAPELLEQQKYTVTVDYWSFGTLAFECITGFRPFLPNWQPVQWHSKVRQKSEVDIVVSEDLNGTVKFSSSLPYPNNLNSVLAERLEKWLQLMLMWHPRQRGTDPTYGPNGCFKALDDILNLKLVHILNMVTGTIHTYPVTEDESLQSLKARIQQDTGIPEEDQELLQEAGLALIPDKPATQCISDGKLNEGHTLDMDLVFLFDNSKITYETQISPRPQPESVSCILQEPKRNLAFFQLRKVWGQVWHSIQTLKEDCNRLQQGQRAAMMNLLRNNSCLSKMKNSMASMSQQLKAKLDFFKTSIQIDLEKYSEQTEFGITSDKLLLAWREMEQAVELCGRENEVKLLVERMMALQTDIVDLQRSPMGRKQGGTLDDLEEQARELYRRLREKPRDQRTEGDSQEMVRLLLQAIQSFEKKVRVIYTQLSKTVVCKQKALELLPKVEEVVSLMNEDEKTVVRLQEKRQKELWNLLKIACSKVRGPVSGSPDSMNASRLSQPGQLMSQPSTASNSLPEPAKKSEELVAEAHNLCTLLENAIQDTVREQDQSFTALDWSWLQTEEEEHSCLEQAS

[9] = molecular target: T3, Inhibitor of nuclear factor kappa-B kinase subunit beta (Homo sapiens); conditions: at 1 µM
[10] = molecular target: T4, Inhibitor of nuclear factor kappa-B kinase subunit epsilon (Homo sapiens) (UniProt Q14164); conditions: at 0.1 µM
T4 sequence (whole entry): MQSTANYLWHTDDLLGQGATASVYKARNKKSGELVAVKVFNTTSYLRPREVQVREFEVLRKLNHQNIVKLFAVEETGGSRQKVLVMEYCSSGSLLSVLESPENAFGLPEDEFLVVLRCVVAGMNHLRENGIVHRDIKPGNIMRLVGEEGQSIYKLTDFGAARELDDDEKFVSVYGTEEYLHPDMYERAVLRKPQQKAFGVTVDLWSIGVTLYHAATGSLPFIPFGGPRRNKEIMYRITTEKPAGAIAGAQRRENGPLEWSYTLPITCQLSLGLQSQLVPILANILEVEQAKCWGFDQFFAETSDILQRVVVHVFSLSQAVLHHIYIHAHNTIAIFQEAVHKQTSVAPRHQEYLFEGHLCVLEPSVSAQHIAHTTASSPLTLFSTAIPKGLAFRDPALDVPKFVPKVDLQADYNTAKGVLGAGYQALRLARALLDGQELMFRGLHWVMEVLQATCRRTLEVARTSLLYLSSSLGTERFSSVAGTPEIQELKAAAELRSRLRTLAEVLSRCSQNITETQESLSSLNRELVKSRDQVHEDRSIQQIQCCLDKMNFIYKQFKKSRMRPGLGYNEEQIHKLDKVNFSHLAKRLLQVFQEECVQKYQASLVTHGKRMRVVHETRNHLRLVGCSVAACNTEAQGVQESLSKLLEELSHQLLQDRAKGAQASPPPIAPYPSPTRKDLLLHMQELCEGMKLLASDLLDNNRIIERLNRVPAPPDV

[11] = molecular target: T4, Inhibitor of nuclear factor kappa-B kinase subunit epsilon (Homo sapiens); conditions: at 1 µM
[12] = molecular target: T5, Serine/threonine-protein kinase Nek1 (Homo sapiens) (UniProt Q96PY6); conditions: at 0.1 µM
T5 sequence (whole entry): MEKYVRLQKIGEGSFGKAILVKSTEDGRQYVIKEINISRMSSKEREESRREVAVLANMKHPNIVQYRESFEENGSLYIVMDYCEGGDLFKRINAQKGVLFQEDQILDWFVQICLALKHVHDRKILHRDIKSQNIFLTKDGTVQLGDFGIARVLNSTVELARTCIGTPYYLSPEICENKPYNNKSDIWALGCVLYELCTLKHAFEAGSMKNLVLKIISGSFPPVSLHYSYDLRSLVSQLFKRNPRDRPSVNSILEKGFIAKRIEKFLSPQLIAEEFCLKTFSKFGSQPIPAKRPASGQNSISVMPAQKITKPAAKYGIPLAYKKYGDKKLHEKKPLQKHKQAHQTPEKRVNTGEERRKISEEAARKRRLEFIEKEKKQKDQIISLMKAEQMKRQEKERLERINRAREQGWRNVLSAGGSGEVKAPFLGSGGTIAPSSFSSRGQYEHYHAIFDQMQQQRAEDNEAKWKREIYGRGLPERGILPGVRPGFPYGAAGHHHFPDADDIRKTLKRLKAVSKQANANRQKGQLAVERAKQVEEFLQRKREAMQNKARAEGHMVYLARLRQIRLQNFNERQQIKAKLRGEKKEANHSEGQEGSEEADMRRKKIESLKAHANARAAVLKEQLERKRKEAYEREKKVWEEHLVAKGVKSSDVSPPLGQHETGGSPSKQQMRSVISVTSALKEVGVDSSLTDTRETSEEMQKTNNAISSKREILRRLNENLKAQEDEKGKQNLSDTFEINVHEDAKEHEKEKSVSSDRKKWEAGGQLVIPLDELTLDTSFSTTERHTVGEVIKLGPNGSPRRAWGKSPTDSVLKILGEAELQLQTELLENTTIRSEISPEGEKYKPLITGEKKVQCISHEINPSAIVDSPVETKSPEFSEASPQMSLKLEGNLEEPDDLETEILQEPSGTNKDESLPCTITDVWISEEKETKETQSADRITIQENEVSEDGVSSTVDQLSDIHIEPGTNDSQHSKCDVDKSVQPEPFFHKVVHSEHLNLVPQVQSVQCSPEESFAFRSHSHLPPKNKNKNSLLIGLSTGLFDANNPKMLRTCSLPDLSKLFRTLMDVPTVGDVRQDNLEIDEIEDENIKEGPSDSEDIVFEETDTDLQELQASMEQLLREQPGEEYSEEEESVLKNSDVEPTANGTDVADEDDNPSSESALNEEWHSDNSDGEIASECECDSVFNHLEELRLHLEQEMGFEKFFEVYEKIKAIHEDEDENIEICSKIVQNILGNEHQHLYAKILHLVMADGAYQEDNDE

[13] = molecular target: T5, Serine/threonine-protein kinase Nek1 (Homo sapiens); conditions: at 1 µM
[14] = molecular target: T6, Serine/threonine-protein kinase Nek2 (Homo sapiens) (UniProt P51955); conditions: at 0.1 µM
T6 sequence (whole entry): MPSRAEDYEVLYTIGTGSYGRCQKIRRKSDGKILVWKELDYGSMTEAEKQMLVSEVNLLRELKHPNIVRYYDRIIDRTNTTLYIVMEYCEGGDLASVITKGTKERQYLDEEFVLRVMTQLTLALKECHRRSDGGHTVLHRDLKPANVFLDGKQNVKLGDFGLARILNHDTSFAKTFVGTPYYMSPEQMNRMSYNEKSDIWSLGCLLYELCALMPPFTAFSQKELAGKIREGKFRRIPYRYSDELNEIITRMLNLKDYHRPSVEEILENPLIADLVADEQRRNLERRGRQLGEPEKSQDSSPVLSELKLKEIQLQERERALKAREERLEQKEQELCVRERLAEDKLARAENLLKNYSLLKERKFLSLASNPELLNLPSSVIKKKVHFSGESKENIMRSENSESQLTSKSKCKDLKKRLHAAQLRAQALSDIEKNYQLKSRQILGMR

[15] = molecular target: T6, Serine/threonine-protein kinase Nek2 (Homo sapiens); conditions: at 1 µM
[16] = molecular target: Serine/threonine-protein kinase Nek6 (Homo sapiens) (UniProt Q9HC98); conditions: at 0.1 µM
[17] = molecular target: Serine/threonine-protein kinase Nek6 (Homo sapiens) (UniProt Q9HC98); conditions: at 1 µM
[18] = molecular target: Serine/threonine-protein kinase Nek7 (Homo sapiens) (UniProt Q8TDX7); conditions: at 0.1 µM
[19] = molecular target: Serine/threonine-protein kinase Nek7 (Homo sapiens) (UniProt Q8TDX7); conditions: at 1 µM
[20] = molecular target: T7, Serine/threonine-protein kinase Nek9 (Homo sapiens) (UniProt Q8TD19); conditions: at 0.1 µM;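 further: reported value is the mean percent inhibition of NEK9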
T7 sequence (whole entry): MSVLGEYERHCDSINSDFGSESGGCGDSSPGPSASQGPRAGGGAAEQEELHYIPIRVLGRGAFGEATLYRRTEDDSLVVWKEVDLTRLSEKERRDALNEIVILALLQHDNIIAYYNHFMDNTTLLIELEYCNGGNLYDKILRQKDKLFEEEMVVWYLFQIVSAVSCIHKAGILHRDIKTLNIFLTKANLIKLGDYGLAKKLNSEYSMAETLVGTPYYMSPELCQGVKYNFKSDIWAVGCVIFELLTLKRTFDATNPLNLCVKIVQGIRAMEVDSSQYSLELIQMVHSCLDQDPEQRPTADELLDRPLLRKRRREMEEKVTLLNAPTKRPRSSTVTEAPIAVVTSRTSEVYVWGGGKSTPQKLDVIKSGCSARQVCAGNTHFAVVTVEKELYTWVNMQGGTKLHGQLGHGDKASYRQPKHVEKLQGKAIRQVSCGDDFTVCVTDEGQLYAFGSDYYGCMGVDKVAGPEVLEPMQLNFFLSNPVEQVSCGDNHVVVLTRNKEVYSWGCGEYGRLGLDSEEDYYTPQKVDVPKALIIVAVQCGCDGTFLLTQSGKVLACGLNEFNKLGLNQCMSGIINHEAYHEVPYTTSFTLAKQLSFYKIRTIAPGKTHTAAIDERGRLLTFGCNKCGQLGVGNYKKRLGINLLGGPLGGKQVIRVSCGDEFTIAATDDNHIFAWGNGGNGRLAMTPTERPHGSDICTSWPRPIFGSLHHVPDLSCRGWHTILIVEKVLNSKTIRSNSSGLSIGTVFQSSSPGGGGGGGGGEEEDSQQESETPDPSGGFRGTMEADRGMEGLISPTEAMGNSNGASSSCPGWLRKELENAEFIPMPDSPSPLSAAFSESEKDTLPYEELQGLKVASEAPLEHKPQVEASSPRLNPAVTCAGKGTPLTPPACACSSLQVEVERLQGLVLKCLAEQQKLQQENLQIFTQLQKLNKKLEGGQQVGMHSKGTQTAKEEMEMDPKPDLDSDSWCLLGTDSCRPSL

Sequence of Serine/threonine-protein kinase Nek6 (Homo sapiens) (Q9HC98 whole entry): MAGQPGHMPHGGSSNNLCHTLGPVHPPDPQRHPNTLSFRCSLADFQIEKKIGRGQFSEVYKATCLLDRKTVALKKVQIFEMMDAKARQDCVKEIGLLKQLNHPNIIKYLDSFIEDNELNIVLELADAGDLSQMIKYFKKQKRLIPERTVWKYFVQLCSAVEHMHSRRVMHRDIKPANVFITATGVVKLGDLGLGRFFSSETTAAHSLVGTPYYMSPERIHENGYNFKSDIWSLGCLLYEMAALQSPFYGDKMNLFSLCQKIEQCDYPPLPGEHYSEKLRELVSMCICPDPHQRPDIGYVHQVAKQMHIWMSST
Sequence of Serine/threonine-protein kinase Nek7 (Homo sapiens) (Q8TDX7 whole entry, looked up): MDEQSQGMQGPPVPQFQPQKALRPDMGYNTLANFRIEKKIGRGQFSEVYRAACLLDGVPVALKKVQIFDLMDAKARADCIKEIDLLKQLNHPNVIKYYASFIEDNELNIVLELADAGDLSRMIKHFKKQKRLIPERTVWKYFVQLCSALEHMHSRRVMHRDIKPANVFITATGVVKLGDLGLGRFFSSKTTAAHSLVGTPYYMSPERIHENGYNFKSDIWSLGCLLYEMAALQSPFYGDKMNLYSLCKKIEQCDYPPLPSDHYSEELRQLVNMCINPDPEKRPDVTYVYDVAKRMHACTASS
Sequence of Casein kinase II subunit alpha (Homo sapiens) (P68400 whole entry, looked up): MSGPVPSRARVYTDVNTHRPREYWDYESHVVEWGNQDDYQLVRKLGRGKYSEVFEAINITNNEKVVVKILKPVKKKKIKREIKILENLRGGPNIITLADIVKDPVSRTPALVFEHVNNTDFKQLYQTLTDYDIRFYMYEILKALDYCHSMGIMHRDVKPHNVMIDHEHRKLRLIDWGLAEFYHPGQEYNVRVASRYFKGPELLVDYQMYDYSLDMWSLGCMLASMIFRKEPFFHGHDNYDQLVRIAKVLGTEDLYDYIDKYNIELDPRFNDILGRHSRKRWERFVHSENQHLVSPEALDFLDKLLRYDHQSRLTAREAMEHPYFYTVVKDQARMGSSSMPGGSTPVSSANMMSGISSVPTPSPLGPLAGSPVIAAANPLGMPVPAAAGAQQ
Sequence of Sphingosine kinase 1 (Homo sapiens) (Q9NYA1 whole entry): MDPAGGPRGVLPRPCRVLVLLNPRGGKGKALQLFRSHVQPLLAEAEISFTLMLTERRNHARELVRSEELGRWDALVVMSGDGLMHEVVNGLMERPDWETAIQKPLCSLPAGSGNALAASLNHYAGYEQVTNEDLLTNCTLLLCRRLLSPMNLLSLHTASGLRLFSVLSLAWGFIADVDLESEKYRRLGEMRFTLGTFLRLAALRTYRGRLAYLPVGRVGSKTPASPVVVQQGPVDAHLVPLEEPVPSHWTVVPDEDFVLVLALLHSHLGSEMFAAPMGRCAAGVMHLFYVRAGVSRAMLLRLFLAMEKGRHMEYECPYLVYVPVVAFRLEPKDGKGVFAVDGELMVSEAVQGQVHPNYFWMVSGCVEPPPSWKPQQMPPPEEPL

NS(=O)(=O)c1ccc(N/N=C2\C(=O)Nc3ccc(-c4cnco4)cc32)cc1
inhibition [1]: 1.01% | inhibition [2]: 1.12% | inhibition [3]: -1.25% | inhibition [4]: 5.69% | inhibition [5]: 15.2% | inhibition [6]: 1.42% | inhibition [7]: 35.1% | inhibition [8]: 2.62% | inhibition [9]: 10.4% | inhibition [10]: 5.68% | inhibition [11]: 26.5% | inhibition [12]: 0.9% | inhibition [13]: -0.1% | inhibition [14]: 2.64% | inhibition [15]: 1.79% | inhibition [16]: 1.55% | inhibition [17]: 1.55% | inhibition [18]: 2.6% | inhibition [19]: 8.73% | inhibition [20]: 2.34%
